# Measured values taken from PubChem BioAssay AID1347076 (National Center for Advancing Translational Sciences (NCATS), 2019).
# About 13,000 (3.2%) of roughly 400,000 compounds were called active. About 18% were inconclusive and are not listed. Shown is part of a subset that was picked to be rich in actives. Unmarked numbers belong to inactive results. The call rests on the fitted dose curve; in most records, active means well fitted cell-killing curve with a large enough effect; inconclusive means small, poorly fitted or top-dose-only effect, or effect the other way; inactive means flat fitted curve, though single readings scatter.
# Test: qHTS assay for MDR1-selective chemotherapeutics: Primary screen using the drug-selected MDR subline cells KB-V1; further: nearly all actives have a fitted effect of over 60% in size
# Conditions: KB-V1 MDR cells viability, CellTiter-Glo, 72 h; series mostly up to 46.1 µM; activity change, negative = cytotoxicity: at the top concentration
# Method in brief: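 Cytotoxicity toward P-gp-expressing KB-V1 cells was determined as loss of CellTiter-Glo luminescence after 72 h at 37 degrees C. Compounds were tested in quantitative HTS format across a concentration range, with curves fitted to normalized data.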
# On the % scale 0 is the no-effect control and ±100 the full control effect; potency means the concentration at half of the fitted maximal effect.
Structure (SMILES),"activity change, negative = cytotoxicity [%]",Potency
CCCNC(=O)C1(C)CCCN(Cc2cccc(C(F)(F)F)c2)C1 (stereo not given),3.51,–
COc1cccc(NC(=O)C2CCN(c3cc(C)nc4c(-c5ccc(Cl)cc5)c(C)nn34)CC2)c1,-8.13,–
COc1ccc(NC(=O)CNC(=O)Cc2ccccc2)cc1OC,0,–
COC(=O)C1(C(=O)OC)C/C=C\CN(S(=O)(=O)c2ccccc2[N+](=O)[O-])CCC1,3.37,–
Cc1cc(C)cc(NS(=O)(=O)c2ccc3[nH]cc(C(=O)N4CCCCC4)c(=O)c3c2)c1,6.52,–
NC1=NC(=O)C(Cc2cccc(Cl)c2Cl)S1 (stereo not given),–,18.4 µM (active)
N#Cc1cccc(Nc2c3c(nc4ccccc24)CCCC3)c1,0,–
COc1ccc(CCNC(=O)C(=O)NCC2CCCN2S(=O)(=O)c2cccs2)cc1OC (stereo not given),-25.2,–
Cn1c(=O)c2c(nc(Br)n2CCSc2nc3ccccc3o2)n(C)c1=O,–,6.51 µM (active)
CCOC(=O)C1(C)CCCN(C(=O)c2ccc(N(C)C)cc2)C1 (stereo not given),3.14,–
CCc1noc(C)c1C(=O)OCC(=O)c1ccc(NC(=O)CC(C)C)cc1,-24.6,–
Cc1nn(-c2ccccc2)c(-n2cccc2)c1C(=O)O,0.327,–
N#Cc1ccc(C(=O)Nc2nc(-c3cccs3)c(C(=O)C(F)(F)F)s2)cc1,–,13 µM (active)
CCCNC(=O)CSc1nc(Cc2ccccc2)nc2ccccc12,-19.6,–
O=C(NNC(=O)c1ccc(Cl)nc1)c1ccc(Br)cc1,12.1,–
CC1CC(NC(=S)N(C)C)CC(C)(C)C1 (stereo not given),-7.02,–
CC(=O)Nc1cccc(C(=O)OCC(=O)Nc2nnc(-c3ccccc3)o2)c1,29,–
Oc1c(Cl)cc(Cl)c(Cl)c1Cc1c(O)c(Cl)cc(Cl)c1Cl,–,5.17 µM (active)

Structure (SMILES),"activity change, negative = cytotoxicity [%]",Potency
CCN(CC)C(=O)C1=C(C)N(Cc2ccc(F)cc2)C(=O)C(CC(=O)NCc2cccc3ccccc23)C1 (stereo not given),-7.48,–
CC(=O)c1nn(-c2ccc(C)cc2)cc1C(=O)c1cccc(Br)c1,3.34,–
Cc1ccc(NC(=O)CC2C(=O)N(Cc3ccccc3)C(=S)N2NC(=O)c2cccc(F)c2)c(C)c1 (stereo not given),–,4.11 µM (active)
O=C(CN1CCN(c2ccccn2)CC1)N1CCc2ccccc21,19.5,–
CN(CC(=O)NCCc1ccccn1)S(=O)(=O)c1ccc(Cl)cc1,-26.4,–
COC(=O)c1cc(NC(=O)c2ccco2)ccc1N1CCOCC1,-2.65,–
C[C@@H]1CN([C@H](C)CO)S(=O)(=O)c2ccc(C#CC3CCCCC3)cc2O[C@H]1CN(C)C(=O)Cc1ccncc1,0,–
COc1cc2c(cc1OC)C(Cc1cc(OC)c(OC)cc1[N+](=O)[O-])=NCC2,–,9.2 µM (active)
Cc1cccc(Nc2ccccc2C(=O)NCc2ccco2)c1C,–,18.4 µM (active)
CCCCN1CC(N2CCN(Cc3cccc(C)c3)CC2)CS1(=O)=O (stereo not given),-5.98,–
COc1ccc(S(=O)(=O)N2CCC(C(=O)NCc3ccco3)CC2)cc1C,-26.8,–
Cc1cc(S(=O)(=O)NC2CCCC2)ccc1-n1cnnn1,0.365,–
C/C(=N\NC(=O)COc1c(C)cccc1C)c1cccs1,-15.3,–
Cc1nc(Nc2ccc(S(=O)(=O)N3CCCC3)cc2)c2nnn(Cc3ccccc3)c2n1,-20.1,–
COc1ccc(N2C(=O)CS(=O)(=O)C23C(=O)N(Cc2ccc(C)cc2)c2ccccc23)cc1Cl (stereo not given),3.01,–
CN(NC(=O)c1ccccc1F)c1nc(C(F)(F)F)nc2ccccc12,-12,–
CCCN(CC(=O)Nc1ccccc1OC)C(=O)CCC(=O)c1ccc(F)cc1,–,10.3 µM (active)
